Experiment [1] addresses Progesterone receptor (Homo sapiens) (UniProt P06401). The experiment is described as follows: qHTS assay to identify small molecule agonists of the progesterone receptor (PR) signaling pathway (AID 1346784; calls by dose curve; note: nearly all actives have a fitted effect of over 30% in size). A digest of the protocol:
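Beta-lactamase reporter read-out: after 16 hr compound treatment at 37C and a further 2 hr at room temperature with LiveBLAzer B/G FRET substrate, fluorescence was measured in PR-UAS-bla HEK 293T cells grown in 2% charcoal-stripped serum.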
In general terms: In qHTS, concentration-response curves come from the screen itself.

The target is the same in experiment [2]. The experiment is described as follows: qHTS assay to identify small molecule antagonists of the progesterone receptor (PR) signaling pathway (AID 1346795; active = well fitted inhibition curve with a large enough effect in the signal ratio in the repeat runs, not every such curve was filed as active; the % refers to the signal ratio). The method, boiled down: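 Read-out is fluorescence from the LiveBLAzer B/G FRET substrate, cleaved by a UAS-controlled beta-lactamase in PR-UAS-bla HEK293T cells after 16 hr exposure to compound plus 1 nM promegestone (final), followed by 2 hr at room temperature.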

Experiment [3] is described as follows: qHTS assay to identify small molecule antagonists of the progesterone receptor (PR) signaling pathway - cell viability counter screen (AID 1346798).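 Note: HEK293T PR-UAS-bla cells stimulated with the agonist R5020; series mostly up to about 92 µM; nearly all actives have a fitted effect of over 50% in size.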 The method, boiled down:
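HEK293T PR-UAS-bla, 2% charcoal-stripped FBS; 4 hr pre-plate; cpd + R5020, 16 h 37C; LiveBLAzer read first; then CellTiter-Glo 30 min RT, luminescence.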

Experiment [4] is described as follows: qHTS assay to identify small molecule antagonists of the TGF-beta/Smad signaling pathway - cell viability counter screen (AID 1346824). Note: nearly all actives have a fitted effect of over 50% in size. A digest of the protocol: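 SBE-bla HEK 293T cells were plated overnight at 37 C, then given compounds in DMSO plus TGF-beta1 (added as 0.25 ng/mL solution) for 5 hr. After the bla read, CellTiter-Glo was added to the same wells and luminescence read after 30 min at room temperature.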

The nature of experiment [5]: qHTS assay to identify small molecule agonists of the TGF-beta/Smad signaling pathway - cell viability counter screen (AID 1346829). Note: top concentration of the series differs between compounds; nearly all actives have a fitted effect of over 45% in size. The method, boiled down: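 Tox21 qHTS format: SBE-bla HEK 293T cells treated with DMSO-dissolved compounds for 5 hr; CellTiter-Glo luminescence after 30 min at room temperature.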
Experiment [6] in a line: qHTS assay to identify small molecule agonists of the TGF-beta/Smad signaling pathway (AID 1346859; active = well fitted activation curve with a large enough effect in the signal ratio in the repeat runs, not every such curve was filed as active; the % refers to the signal ratio; note: series mostly up to about 77 µM). A digest of the protocol:
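SBE-bla HEK 293T, 4,000 cells/well, plated o/n; cpd in DMSO, 5 hr, 37 C/5% CO2; B/G FRET substrate 2 hr RT; ex 405, em 460/530 nm.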

Experiment [7] addresses Thyrotropin-releasing hormone receptor (Homo sapiens) (UniProt P34981). The experiment is described as follows: qHTS assay to identify small molecule antagonists of the thyrotropin-releasing hormone receptor (TRHR) signaling pathway (AID 1346877; active = well fitted inhibition curve with a large enough effect in the repeat runs, not every such curve was filed as active; note: series mostly up to about 51 µM). The method, boiled down:
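Human TRHR in HEK293 cells; inhibition of the intracellular calcium rise triggered by 1 nM TRH was followed by fluorescence over 3 min. Compounds were run at 15 concentrations, three replicates each.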

The target is the same in experiment [8]. The experiment is described as follows: qHTS assay to identify small molecule agonists of the thyrotropin-releasing hormone receptor (TRHR) signaling pathway (AID 1346891; calls by dose curve; note: series mostly up to about 58 µM). The method, boiled down:
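Intracellular calcium rise, read as fluorescence every second for 3 min, served as the agonist signal in dye-loaded HEK293 cells expressing TRHR; each compound ran at 15 concentrations in triplicate.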

A short description of experiment [9]: Human pregnane X receptor (PXR) small molecule agonists, qHTS cell viability counter screen (AID 1346977). Note: nearly all actives have a fitted effect of over 50% in size. The method, boiled down:
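PXR-Luc HepG2, 2,000 cells/well, 5% charcoal-stripped FBS; 5hr settle; cpd 24hr, 37C/5% CO2; CellTiter-Fluor at 23hr, read 1hr later (fluorescence).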

Experiment [10] can be described thus: Caspase-3/7 induction in HepG2 cells by small molecules, qHTS assay (AID 1346978). Note: nearly all actives have a fitted effect of over 15% in size. A digest of the protocol:
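Wild-type HepG2 cells (2,000/well) were settled 5 h at 37 C, 5% CO2, then exposed to compounds in DMSO for 17 h. Caspase-3/7 activity was read by luminescence 30 min after adding Caspase-Glo 3/7 reagent at room temperature.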

A short description of experiment [11]: Caspase-3/7 induction in CHO-K1 cells by small molecules, qHTS cell viability counter screen (AID 1346979). Note: nearly all actives have a fitted effect of over 35% in size. The method, boiled down: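 Cells (CHO-K1, wild type) are plated at 1,500 per well and incubated 5hr. Test compounds in DMSO are then pinned in, followed by 16hr at 37C and 5% CO2. Viability is read by CellTiter-Fluor fluorescence after 1hr.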
Experiment [12] can be described thus: Caspase-3/7 induction in CHO-K1 cells by small molecules, qHTS assay (AID 1346980). Note: nearly all actives have a fitted effect of over 15% in size. The method, boiled down:
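Wild-type cells were seeded at 1,500 per well and settled 5 hr at 37 C, 5% CO2, then exposed to DMSO-dissolved compounds for 17 hr. Caspase-Glo 3/7 reagent was added, and luminescence was read after 30min at room temperature.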

The nature of experiment [13]: Caspase-3/7 induction in HepG2 cells by small molecules, qHTS cell viability counter screen (AID 1346981). Note: series mostly up to about 92 µM; nearly all actives have a fitted effect of over 30% in size. The method, boiled down:
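The parent HepG2 line is plated at 2,000 cells per well and rested 5 hr before compound pinning from DMSO stocks. Following a 16-hr treatment at 37 C, a fluorogenic live-cell substrate (CellTiter-Fluor) reports viability after 1 hr.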

The target of experiment [14] is Nuclear receptor subfamily 1 group I member 2 (Homo sapiens) (UniProt O75469). Briefly: Human pregnane X receptor (PXR) small molecule agonists, qHTS assay (AID 1346982). Note: nearly all actives have a fitted effect of over 35% in size. Note: potency is the fitted concentration of half-maximal effect. The method, boiled down:
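After plating in 5% charcoal-stripped FBS and a 5 hr rest, PXR-Luc HepG2 cells received compounds in DMSO. Following 24 hr at 37 C, ONE-Glo was added and light output read.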

Experiment [15] has as its target Cytochrome P450 2D6 (Homo sapiens) (UniProt P10635). The experiment is described as follows: Cytochrome P450 Family 2 Subfamily D Member 6 (CYP2D6) small molecule antagonists: luciferase reporter qHTS assay (AID 1671196). Note: nearly all actives have a fitted effect of over 50% in size. Note: potency is the fitted concentration of half-maximal effect. A digest of the protocol:
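Quantitative HTS of Tox21 chemicals against CYP2D6 using a luminescent proluciferin substrate. After NADPH addition, 1 h room-temperature reaction; luminescence recorded 20 min post detection reagent.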
(In general: A reporter such as luciferase makes a cellular process visible.)

For experiment [16], the target named is Cytochrome P450 2C19 (Homo sapiens) (UniProt P33261). The experiment is described as follows: Cytochrome P450 Family 2 Subfamily C Member 19 (CYP2C19) small molecule antagonists: luciferase reporter qHTS assay (AID 1671197). Note: nearly all actives have a fitted effect of over 65% in size. Note: potency is the fitted concentration of half-maximal effect. A digest of the protocol: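 Relative luminescence units recorded 20 min after the detection reagent stopped a 1 h, 37C CYP2C19 reaction on proluciferin substrate, which was started by NADPH regeneration following 10 min room-temperature compound preincubation; ketoconazole positive control.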

The target in experiment [17] is Nuclear receptor subfamily 1 group I member 2 (Rattus norvegicus) (UniProt Q9R1A7). Briefly: Rat pregnane X receptor (rPXR) activation by small molecules, qHTS assay (AID 1346983). Note: nearly all actives have a fitted effect of over 20% in size. As to conditions: rPXR luciferase reporter cells, One-Glo luminescence, 24 h; max activation: hits give high values. A digest of the protocol: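 Cell-based rPXR luciferase reporter assay, 2,000 cells per well, rested 5hr at 37 C before compound addition in DMSO, then 24 hr at 37 C. One-Glo reagent was added and luminescence read after 30 min at room temperature.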

In experiment [18] the target is Nuclear receptor subfamily 1 group I member 2 (Homo sapiens) (UniProt O75469). Briefly: CYP3A4 induction through human pregnane X receptor (PXR) by small molecules, qHTS assay (AID 1346984). Note: nearly all actives have a fitted effect of over 40% in size. The method, boiled down:
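Human PXR activation is tracked via CYP3A4 promoter-luciferase in DPX-2 (HepG2) cells. Compounds treat cells for 24hr at 37C, and luminescence is read after One-Glo.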

Experiment [19] shares this target. Briefly: Human pregnane X receptor (PXR) activation by small molecules, qHTS assay (AID 1346985). Note: nearly all actives have a fitted effect of over 40% in size. Note: potency is the fitted concentration of half-maximal effect. A digest of the protocol:
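DPX-2 cells (HepG2 co-transfected with a PXR response element and a CYP3A4-promoter luciferase construct) were seeded at 2,000 per well, rested 5 hr at 37C, then exposed to DMSO-dissolved compounds for 24 hr. Activation was read as luciferase luminescence.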

Experiment [20] in a line: qHTS assay to identify small molecule agonists of the progesterone receptor (PR) signaling pathway - cell viability counter screen (AID 1346799; calls by dose curve; note: nearly all actives have a fitted effect of over 45% in size). The method, boiled down:
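Luminescence from CellTiter-Glo, added after the beta-lactamase FRET read in the same wells, gave cytotoxicity in PR-UAS-bla HEK293T cells treated with compounds for 16 hr at 37C.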

Here are results for eight compounds from PubChem BioAssay (Tox21).

Values without a mark were called inactive. Results filed as inconclusive are left out. Calls of active or inactive are those of the source. Unless noted, calls come from the whole dose curve; as a rule, active = well fitted curve in the direction sought with a large enough effect in the repeat runs; inconclusive = weak or mixed curves; inactive = no such curve, though single readings can be large; an effect the other way counts as inactive or inconclusive.
% is set by controls: 0 for no effect and ±100 for the full control effect.

Chain of Thyrotropin-releasing hormone receptor (Homo sapiens) (P34981 whole entry, looked up): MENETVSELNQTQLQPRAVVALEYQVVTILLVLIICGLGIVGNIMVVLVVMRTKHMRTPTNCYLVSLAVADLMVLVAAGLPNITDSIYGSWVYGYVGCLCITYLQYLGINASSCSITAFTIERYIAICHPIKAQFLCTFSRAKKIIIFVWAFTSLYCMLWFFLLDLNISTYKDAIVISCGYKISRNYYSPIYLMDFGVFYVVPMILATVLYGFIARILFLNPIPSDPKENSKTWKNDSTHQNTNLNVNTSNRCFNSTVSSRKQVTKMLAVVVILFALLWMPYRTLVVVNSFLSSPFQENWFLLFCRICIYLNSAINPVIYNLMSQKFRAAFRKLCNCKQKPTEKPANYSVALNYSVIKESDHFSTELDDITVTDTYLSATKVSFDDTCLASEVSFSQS
Chain of Cytochrome P450 2C19 (Homo sapiens) (P33261 whole entry, looked up): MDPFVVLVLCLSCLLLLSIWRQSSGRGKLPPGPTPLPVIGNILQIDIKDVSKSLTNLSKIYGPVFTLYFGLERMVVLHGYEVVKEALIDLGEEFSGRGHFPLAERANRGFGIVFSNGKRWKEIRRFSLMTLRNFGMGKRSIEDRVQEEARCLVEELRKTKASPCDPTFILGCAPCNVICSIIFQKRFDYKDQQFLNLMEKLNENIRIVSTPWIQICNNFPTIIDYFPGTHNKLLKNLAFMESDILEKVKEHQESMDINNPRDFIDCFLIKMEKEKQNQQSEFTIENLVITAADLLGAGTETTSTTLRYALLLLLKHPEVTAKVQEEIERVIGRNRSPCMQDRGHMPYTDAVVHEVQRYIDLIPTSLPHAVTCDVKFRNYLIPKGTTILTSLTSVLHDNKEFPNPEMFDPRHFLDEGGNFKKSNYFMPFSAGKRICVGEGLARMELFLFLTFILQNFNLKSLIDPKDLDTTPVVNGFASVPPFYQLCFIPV
Chain of Nuclear receptor subfamily 1 group I member 2 (Homo sapiens) (O75469 whole entry, looked up): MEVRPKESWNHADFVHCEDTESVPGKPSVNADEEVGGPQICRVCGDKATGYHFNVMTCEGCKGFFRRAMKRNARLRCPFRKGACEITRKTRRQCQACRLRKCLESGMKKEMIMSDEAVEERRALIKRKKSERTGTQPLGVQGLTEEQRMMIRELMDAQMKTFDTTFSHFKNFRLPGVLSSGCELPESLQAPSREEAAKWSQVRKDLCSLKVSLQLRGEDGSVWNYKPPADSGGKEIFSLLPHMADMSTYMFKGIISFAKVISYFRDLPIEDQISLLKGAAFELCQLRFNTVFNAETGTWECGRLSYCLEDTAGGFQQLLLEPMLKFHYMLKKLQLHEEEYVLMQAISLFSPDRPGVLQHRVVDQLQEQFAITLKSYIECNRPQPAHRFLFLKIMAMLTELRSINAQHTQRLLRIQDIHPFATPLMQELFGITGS
Chain of Cytochrome P450 2D6 (Homo sapiens) (P10635 whole entry, looked up): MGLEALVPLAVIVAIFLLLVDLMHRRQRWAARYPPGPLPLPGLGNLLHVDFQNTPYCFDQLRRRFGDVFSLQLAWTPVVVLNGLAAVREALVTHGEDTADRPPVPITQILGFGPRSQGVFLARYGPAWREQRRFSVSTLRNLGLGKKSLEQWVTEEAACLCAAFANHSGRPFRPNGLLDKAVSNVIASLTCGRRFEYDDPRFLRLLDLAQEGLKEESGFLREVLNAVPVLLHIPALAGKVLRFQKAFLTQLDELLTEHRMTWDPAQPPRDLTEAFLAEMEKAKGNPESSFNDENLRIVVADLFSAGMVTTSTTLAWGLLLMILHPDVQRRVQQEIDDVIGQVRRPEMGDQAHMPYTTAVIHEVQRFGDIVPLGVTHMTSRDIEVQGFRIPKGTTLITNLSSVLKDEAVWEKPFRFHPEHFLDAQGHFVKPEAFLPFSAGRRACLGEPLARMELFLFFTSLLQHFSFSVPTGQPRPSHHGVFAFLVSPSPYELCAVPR
Chain of Progesterone receptor (Homo sapiens) (P06401 whole entry, looked up): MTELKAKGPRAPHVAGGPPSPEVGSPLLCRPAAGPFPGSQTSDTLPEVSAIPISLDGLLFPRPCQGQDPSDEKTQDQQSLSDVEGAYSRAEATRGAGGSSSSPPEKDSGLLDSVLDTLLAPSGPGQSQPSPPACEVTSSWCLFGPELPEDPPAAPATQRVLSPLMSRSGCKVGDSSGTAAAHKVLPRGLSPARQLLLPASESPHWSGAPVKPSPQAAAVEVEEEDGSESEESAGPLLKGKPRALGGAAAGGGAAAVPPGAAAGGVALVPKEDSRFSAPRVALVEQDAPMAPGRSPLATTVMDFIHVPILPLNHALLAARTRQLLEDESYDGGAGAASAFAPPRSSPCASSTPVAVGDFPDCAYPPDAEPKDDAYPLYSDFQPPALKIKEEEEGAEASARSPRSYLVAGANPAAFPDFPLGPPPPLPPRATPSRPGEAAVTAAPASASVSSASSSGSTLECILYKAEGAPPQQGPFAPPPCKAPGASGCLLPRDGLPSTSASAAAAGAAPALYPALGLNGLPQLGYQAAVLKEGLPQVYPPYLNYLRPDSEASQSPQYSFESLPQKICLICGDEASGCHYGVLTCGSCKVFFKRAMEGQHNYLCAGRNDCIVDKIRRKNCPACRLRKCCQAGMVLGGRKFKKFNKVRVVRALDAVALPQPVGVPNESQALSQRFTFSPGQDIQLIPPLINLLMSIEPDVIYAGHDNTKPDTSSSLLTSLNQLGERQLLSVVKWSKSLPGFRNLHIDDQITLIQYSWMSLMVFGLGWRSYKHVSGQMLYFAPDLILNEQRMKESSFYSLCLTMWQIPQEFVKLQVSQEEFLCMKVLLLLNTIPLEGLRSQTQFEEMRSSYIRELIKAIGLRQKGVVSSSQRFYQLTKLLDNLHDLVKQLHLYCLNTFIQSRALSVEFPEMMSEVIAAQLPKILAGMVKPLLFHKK
Chain of Nuclear receptor subfamily 1 group I member 2 (Rattus norvegicus) (Q9R1A7 whole entry, looked up): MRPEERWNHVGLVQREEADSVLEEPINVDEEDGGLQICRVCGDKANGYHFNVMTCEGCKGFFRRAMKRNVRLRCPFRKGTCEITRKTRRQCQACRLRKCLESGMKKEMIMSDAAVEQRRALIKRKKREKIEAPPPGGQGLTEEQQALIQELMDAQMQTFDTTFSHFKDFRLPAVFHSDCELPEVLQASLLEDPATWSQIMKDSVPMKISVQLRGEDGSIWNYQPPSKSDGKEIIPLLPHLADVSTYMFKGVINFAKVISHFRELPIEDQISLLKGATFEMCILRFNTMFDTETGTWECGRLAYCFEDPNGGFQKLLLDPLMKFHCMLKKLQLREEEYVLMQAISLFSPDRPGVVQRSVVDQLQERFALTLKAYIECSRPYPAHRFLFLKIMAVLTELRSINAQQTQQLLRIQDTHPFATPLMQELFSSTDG

Turning to `CCCCC(CC)(CO)CO`, the outcome in experiment [1], in experiment [6], in experiment [7] and in experiment [10] was inactive. Also, the Potency entry in experiment [2], in [3], in experiment [4], in experiment [5], in experiment [8] and in [9] was “inactive” throughout. Further, the Potency entry in [11], in experiment [12], in experiment [13], in experiment [14] and in experiment [15] was “inactive” throughout. The Potency in [16] was 56.4 µM (active).

With `O=C(O)[C@@H]1[C@H]2C[C@H]3c4[nH]c5ccccc5c4CCN3C[C@@H]2CC[C@@H]1O`, the compound was called inactive in experiment [1], in experiment [6] and in experiment [7]. The Potency result in experiment [2], in experiment [3], in experiment [4], in [5], in [8] and in [11] was “inactive” in each case. Further, the Potency entry in experiment [12], in experiment [13], in experiment [14], in experiment [18] and in experiment [19] was “inactive” throughout. Moreover, the max activation in experiment [17] was -0.311%. The results for the Potency in experiment [15] and in experiment [16] were 1.55 µM (active) and 8.71 µM (active), respectively.

`COc1ccc2[nH]c(S(=O)Cc3ncc(C)c(OC)c3C)nc2n1` (stereo not drawn): the compound was called inactive in [1], in experiment [6], in experiment [7] and in experiment [10]. Further, the Potency result in experiment [2], in experiment [4], in [5], in experiment [9], in experiment [12] and in [13] was “inactive” each time. Besides, the Potency result in experiment [18] was “inactive”. Further, the figures for the Potency in experiment [14], in experiment [19] and in experiment [16] were 18.8 µM (active), 25.1 µM (active) and 34.7 µM (active), respectively.

For the compound `N#Cc1c(F)cccc1F`, the call in experiment [1], in experiment [6], in experiment [7] and in experiment [10] was inactive. In addition, the Potency entry in experiment [3], in [20], in [5], in experiment [8], in experiment [11] and in experiment [12] was “inactive” throughout. Moreover, the Potency result in [13], in [15] and in experiment [16] was “inactive” throughout.

Consider `CCC(C)N(C)C(=O)c1cc2ccccc2c(-c2ccccc2Cl)n1` (stereo not drawn), for which the outcome in experiment [1], in [6], in experiment [7] and in [10] was inactive. The Potency result in [3], in experiment [20], in [4], in experiment [5], in experiment [12] and in experiment [15] was “inactive” in each case. In [14], the Potency was 0.498 µM (active).

For the compound `C=C(C)C(=O)OC(C)C`, the result in [1], in [6], in [7] and in experiment [10] was inactive. In addition, the Potency result in experiment [20], in experiment [4], in [5], in [8], in experiment [9] and in experiment [11] was “inactive” each time. In addition, the Potency entry in experiment [12], in [13], in experiment [14], in [15] and in experiment [16] was “inactive” throughout.

For `CC(=O)CC(=O)c1ccccc1`, the outcome in experiment [1], in [6], in [7] and in experiment [10] was inactive. Further, the Potency entry in [3], in [4], in experiment [5], in experiment [8], in experiment [9] and in experiment [12] was “inactive” in each case. The Potency entry in experiment [13] was “inactive”. In addition, the Potency in experiment [16] was 31.9 µM (active).

Turning to `Cc1ccc(C(C)c2ccc(C)c(C)c2)cc1C`, the outcome in experiment [1], in experiment [6], in experiment [7] and in experiment [10] was inactive. Also, the Potency entry in experiment [3], in experiment [20], in experiment [4], in experiment [5], in experiment [8] and in [9] was “inactive” throughout. Also, the Potency result in experiment [11], in [12], in experiment [13] and in [15] was “inactive” in each case. The Potency in [16] was 7.1 µM (active).
